The campaign covered roughly 5,500 compounds. About 2,000 (36%) were called active. Not shown: some 18% with an inconclusive outcome. No stated cut-off is given here; in the data, active means normalized growth mostly below about 0.91 (no sharp cut-off); inconclusive means no clear call, values can overlap the other calls; inactive means mostly above about 0.92. The list shows a part of the results.
Test: chemical genetic growth profiling, strain panel (AID 1159580);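 further: tested at 20 µM; growth read once vehicle control cultures reached saturation at 30 °C; 1 = growth at the plate median or of vehicle wells; lower values mean less growth of the strain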
Conditions: growth OD

Measured: normalized growth

CC12CCCC(O)(C1)C1CC(C)(C)C1CC2 (configuration not stated)
inactive: S. cerevisiae deletion strains, locus YJR066W, strain TOR1, hits give low values 0.95 | S. cerevisiae deletion strains, locus YKL009W, strain mrt4, hits give low values 1.02 | S. cerevisiae deletion strains, locus YKL068W, hits give low values 1.01 | S. cerevisiae deletion strains, locus YKL085W, strain MDH1 (second series), hits give low values 0.998 | S. cerevisiae deletion strains, locus YKL085W, strain MDH1, hits give low values 0.998 | S. cerevisiae deletion strains, locus YKL160W, strain elf1, hits give low values 0.954 | S. cerevisiae deletion strains, locus YKR001C, strain vps1, hits give low values 1.02 | S. cerevisiae deletion strains, locus YKR026C, strain gcn3, hits give low values 0.999 | S. cerevisiae deletion strains, locus YKR091W, strain srl3, hits give low values 0.991 | S. cerevisiae deletion strains, locus YLL001W, strain dnm1, hits give low values 0.925 | S. cerevisiae deletion strains, locus YLL026W, hits give low values 0.982 | S. cerevisiae deletion strains, locus YLL041C, strain sdh2, hits give low values 0.982 | S. cerevisiae deletion strains, locus YLR027C, strain aat2, hits give low values 0.948 | S. cerevisiae deletion strains, locus YLR039C, strain RIC1, hits give low values 0.972 | S. cerevisiae deletion strains, locus YLR058C, strain SHM2, hits give low values 1.01 | S. cerevisiae deletion strains, locus YLR102C, strain apc9, hits give low values 1.01 | S. cerevisiae deletion strains, locus YLR113W, strain HOG1, hits give low values 0.939 | S. cerevisiae deletion strains, locus YLR221C, strain rsa3, hits give low values 0.983 | S. cerevisiae deletion strains, locus YLR258W, strain gsy2, hits give low values 0.961 | S. cerevisiae deletion strains, locus YLR262C, strain YPT6 (second series), hits give low values 0.878 | S. cerevisiae deletion strains, locus YLR262C, strain YPT6, hits give low values 1.01 | S. cerevisiae deletion strains, locus YLR268W, strain sec22, hits give low values 0.992 | S. cerevisiae deletion strains, locus YLR320W, strain mms22, hits give low values 0.937 | S. cerevisiae deletion strains, locus YLR342W, strain FKS1, hits give low values 0.918 | S. cerevisiae deletion strains, locus YLR357W, strain rsc2, hits give low values 0.984 | S. cerevisiae deletion strains, locus YLR370C, strain arc18, hits give low values 0.981 | S. cerevisiae deletion strains, locus YLR371W, strain rom2, hits give low values 1.01 | S. cerevisiae deletion strains, locus YLR384C, strain iki3, hits give low values 1.01 | S. cerevisiae deletion strains, locus YLR418C, strain cdc73, hits give low values 1.1 | S. cerevisiae deletion strains, locus YML016C, strain PPZ1, hits give low values 1.01 | S. cerevisiae deletion strains, locus YML032C, strain rad52, hits give low values 1.02 | S. cerevisiae deletion strains, locus YML120C, strain ndi1, hits give low values 1 | S. cerevisiae deletion strains, locus YML124C, strain tub3, hits give low values 1.01 | S. cerevisiae deletion strains, locus YMR058W, strain fet3, hits give low values 0.985 | S. cerevisiae deletion strains, locus YMR078C, strain ctf18, hits give low values 1.02 | S. cerevisiae deletion strains, locus YMR125W, strain sto1, hits give low values 0.974 | S. cerevisiae deletion strains, locus YMR129W, hits give low values 1.01 | S. cerevisiae deletion strains, locus YMR223W, strain ubp8, hits give low values 1.02 | S. cerevisiae deletion strains, locus YMR231W, strain pep5, hits give low values 0.996 | S. cerevisiae deletion strains, locus YMR263W, strain SAP30, hits give low values 1.01 | S. cerevisiae deletion strains, locus YMR307W, strain GAS1, hits give low values 0.968 | S. cerevisiae deletion strains, locus YNL067W, strain RPL9B, hits give low values 1.02 | S. cerevisiae deletion strains, locus YNL153C, strain GIM3, hits give low values 1.02 | S. cerevisiae deletion strains, locus YNL183C, strain NPR1, hits give low values 0.953 | S. cerevisiae deletion strains, locus YNL209W, strain ssb2, hits give low values 1 | S. cerevisiae deletion strains, locus YNL233W, strain BNI4, hits give low values 1.02 | S. cerevisiae deletion strains, locus YNL248C, strain rpa49, hits give low values 1.01 | S. cerevisiae deletion strains, locus YNL250W, strain rad50, hits give low values 1.04 | S. cerevisiae deletion strains, locus YNL271C, strain bni1, hits give low values 0.998 | S. cerevisiae deletion strains, locus YNL298W, strain CLA4, hits give low values 0.993 | S. cerevisiae deletion strains, locus YNL307C, strain MCK1, hits give low values 1.02 | S. cerevisiae deletion strains, locus YNL322C, strain KRE1 (second series), hits give low values 0.974 | S. cerevisiae deletion strains, locus YNL322C, strain KRE1, hits give low values 1.01 | S. cerevisiae deletion strains, locus YNR049C, strain mso1, hits give low values 1 | S. cerevisiae deletion strains, locus YNR052C, strain pop2, hits give low values 1.03 | S. cerevisiae deletion strains, locus YOL012C, strain htz1 1.39 | S. cerevisiae deletion strains, locus YOL147C, strain pex11, hits give low values 0.997 | S. cerevisiae deletion strains, locus YOR001W, strain rrp6, hits give low values 1.05 | S. cerevisiae deletion strains, locus YOR061W, strain CKA2, hits give low values 1 | S. cerevisiae deletion strains, locus YOR069W, strain VPS5, hits give low values 1.01 | S. cerevisiae deletion strains, locus YOR070C, strain gyp1, hits give low values 0.975 | S. cerevisiae deletion strains, locus YOR080W, strain dia2, hits give low values 1.01 | S. cerevisiae deletion strains, locus YOR083W, strain WHI5, hits give low values 0.956 | S. cerevisiae deletion strains, locus YOR106W, strain vam3, hits give low values 0.986 | S. cerevisiae deletion strains, locus YOR136W, strain idh2, hits give low values 1.01 | S. cerevisiae deletion strains, locus YOR144C, strain elg1, hits give low values 1 | S. cerevisiae deletion strains, locus YOR184W, strain ser1, hits give low values 0.978 | S. cerevisiae deletion strains, locus YOR231W, strain MKK1, hits give low values 0.973 | S. cerevisiae deletion strains, locus YOR265W, strain rbl2, hits give low values 0.999 | S. cerevisiae deletion strains, locus YOR290C, strain snf2, hits give low values 0.954 | S. cerevisiae deletion strains, locus YOR316C, strain cot1, hits give low values 1.01 | S. cerevisiae deletion strains, locus YPL051W, strain arl3, hits give low values 0.939 | S. cerevisiae deletion strains, locus YPL055C, strain LGE1, hits give low values 1.01 | S. cerevisiae deletion strains, locus YPL078C, strain atp4, hits give low values 0.941 | S. cerevisiae deletion strains, locus YPL106C, strain sse1, hits give low values 0.892 | S. cerevisiae deletion strains, locus YPL240C, strain hsp82, hits give low values 0.991 | S. cerevisiae deletion strains, locus YPL241C, strain CIN2, hits give low values 0.999 | S. cerevisiae deletion strains, locus YPL256C, strain CLN2, hits give low values 0.958 | S. cerevisiae deletion strains, locus YPR119W, strain clb2, hits give low values 1.02 | S. cerevisiae deletion strains, locus YPR141C, strain kar3, hits give low values 1 | S. cerevisiae deletion strains, locus YPR163C, strain tif3, hits give low values 1.02 | S. cerevisiae deletion strains, locus YPR167C, strain met16, hits give low values 1.01 | S. cerevisiae deletion strains, strain wtn01, hits give low values 1.01 | S. cerevisiae strains, strain wild type, hits give low values 1.01
active: S. cerevisiae deletion strains, locus YMR205C, strain PFK2, hits give low values 0.861 | S. cerevisiae deletion strains, locus YNL071W, strain lat1, hits give low values 0.859 | S. cerevisiae deletion strains, locus YOR270C, strain vph1, hits give low values 0.709

Reference: PubChem BioAssay AID1159580 (chemical genetic matrix, 2015)
